The results in this text go back to PubChem BioAssay.

The inhibition is the change of the read-out against control, counted positive when it falls.

The target in test [1] is Tumor necrosis factor receptor superfamily member 10B (Homo sapiens) (UniProt O14763). As to the kind of experiment: viability loss of caspase-8 NB7 cells with TRAIL – with/without TRAIL, luminescence panel, confirmation (AID 651596). The conditions noted are these: NB7 neuroblastoma + caspase-8, TRAIL sensitization, NB7 Caspase-8, with TRAIL, mean of runs, at 10 µM, stronger effect = higher value.
Sequence of Tumor necrosis factor receptor superfamily member 10B (Homo sapiens) (O14763 whole entry, looked up): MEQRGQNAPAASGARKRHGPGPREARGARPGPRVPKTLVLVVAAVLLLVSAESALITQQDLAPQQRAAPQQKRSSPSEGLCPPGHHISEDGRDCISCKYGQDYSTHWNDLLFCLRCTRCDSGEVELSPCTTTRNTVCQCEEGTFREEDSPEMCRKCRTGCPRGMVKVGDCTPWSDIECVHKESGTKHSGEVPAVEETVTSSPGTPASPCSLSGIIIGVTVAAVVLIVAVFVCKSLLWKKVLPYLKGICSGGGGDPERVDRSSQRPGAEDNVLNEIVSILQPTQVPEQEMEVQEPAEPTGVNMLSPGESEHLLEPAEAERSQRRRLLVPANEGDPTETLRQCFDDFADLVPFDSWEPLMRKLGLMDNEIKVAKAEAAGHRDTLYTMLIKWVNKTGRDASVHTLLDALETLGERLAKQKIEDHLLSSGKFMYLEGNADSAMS

Assay in test [2]: as above
The following applies: NB7 neuroblastoma + caspase-8, without TRAIL, NB7 Caspase-8, without TRAIL, mean of runs, at 10 µM.

Test [3] deals with Tumor necrosis factor receptor superfamily member 10B (Homo sapiens) (UniProt O14763). Description: compound enhancement of TRAIL-induced cell killing – NB7 cells plus caspase-8, luminescence, panel, dose response (AID 652002). The conditions noted are these: NB7 neuroblastoma +caspase-8, TRAIL sensitization, luminescence viability, NB7+Caspase-8, with TRAIL, run 1; at 12.5 µM (top of the series).

For test [4] the target is unchanged. The description is as above. The conditions noted are these: NB7 neuroblastoma +caspase-8, TRAIL sensitization, luminescence viability, NB7+Caspase-8, with TRAIL, run 2; at 12.5 µM (top of the series).
Assay in test [5]: as above
The following applies: NB7 neuroblastoma +caspase-8, no TRAIL, compound-alone cytotoxicity counter-screen, luminescence viability, NB7+Caspase-8, run 1; at 12.5 µM (top of the series) unless noted. On the technique in general: The purpose of a counterscreen is to sort out artefacts and off-target activity.

Assay in test [6]: as above
The conditions noted are these: NB7 neuroblastoma +caspase-8, no TRAIL, compound-alone cytotoxicity counter-screen, luminescence viability, NB7+Caspase-8, run 2; at 12.5 µM (top of the series) unless noted.

Test [7] addresses COP9 signalosome complex subunit 5 (Homo sapiens) (UniProt Q92905). Description: blockers of CSN-driven cullin deneddylation – biochemical, fluorescence polarization, single concentration, SCF-Nedd8OG substrate, confirmation (AID 720654; in the data active means inhibition above about 50%;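 further: 0% = DMSO with enzyme and 100% = no enzyme wells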). The conditions noted are these: Csn5 deneddylation of SCF-Nedd8OG, 90 min, at 16.6 µM, stronger effect = higher value. In general terms: Fluorescence polarisation rises when a labelled molecule tumbles more slowly, as on binding a larger partner.

Test [8] concerns the target 72 kDa type IV collagenase (Homo sapiens) (UniProt P08253). As to the kind of experiment: human MMP-2 inhibitors, single-point check – biochemical, fluorescence, single concentration, counter-screen for CSN deneddylation inhibitor project, confirmation (AID 720655;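 active means corrected plate-normalized z-score of 5 or more, or -5 or less, or inhibition of 15% or more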;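 further: plate controls were DMSO wells with enzyme for no effect and buffer wells lacking MMP-2 for full effect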). The conditions noted are these: recombinant MMP-2, FRET substrate fluorescence, 60 min; at 16.6 µM.
The next test concerns the target Prothrombin (Bos taurus) (UniProt P00735). Description: thrombin cleavage blockers, FP readout – biochemical, fluorescence polarization, single concentration, counter-screen for CSN deneddylation inhibitor project, confirmation (AID 720656;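 active means inhibition at or above a set limit, with a fluorescence interference ratio between 0.5 and a set maximum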). The conditions noted are these: bovine thrombin cleavage of Ub4-pepOG, at 16.6 µM, stronger effect = higher value.

The other results are listed elsewhere or left out. Activity calls are given as the source filed them. Unless noted, no stated cut-off is given here; in the data, active means activity above about 50%; inactive means the rest.

Sequence of 72 kDa type IV collagenase (Homo sapiens) (P08253 whole entry, looked up): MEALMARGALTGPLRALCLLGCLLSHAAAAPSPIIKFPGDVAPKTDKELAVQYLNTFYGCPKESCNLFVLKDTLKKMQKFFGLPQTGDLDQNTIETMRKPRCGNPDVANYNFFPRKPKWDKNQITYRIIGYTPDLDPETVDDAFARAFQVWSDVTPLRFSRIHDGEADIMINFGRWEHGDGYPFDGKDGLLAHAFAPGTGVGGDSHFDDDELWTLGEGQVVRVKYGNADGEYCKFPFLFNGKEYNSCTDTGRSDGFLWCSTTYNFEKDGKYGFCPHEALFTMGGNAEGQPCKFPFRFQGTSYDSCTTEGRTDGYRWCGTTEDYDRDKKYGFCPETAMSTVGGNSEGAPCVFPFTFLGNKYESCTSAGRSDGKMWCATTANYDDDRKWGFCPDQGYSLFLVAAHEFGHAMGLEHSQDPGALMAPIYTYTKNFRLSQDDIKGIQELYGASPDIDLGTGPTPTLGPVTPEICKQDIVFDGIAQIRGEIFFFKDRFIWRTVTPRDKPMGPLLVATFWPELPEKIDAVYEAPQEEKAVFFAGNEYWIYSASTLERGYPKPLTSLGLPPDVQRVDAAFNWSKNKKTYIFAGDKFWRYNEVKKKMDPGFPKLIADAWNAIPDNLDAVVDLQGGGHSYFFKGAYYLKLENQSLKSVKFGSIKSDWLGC
Sequence of Prothrombin (Bos taurus) (P00735 whole entry, looked up): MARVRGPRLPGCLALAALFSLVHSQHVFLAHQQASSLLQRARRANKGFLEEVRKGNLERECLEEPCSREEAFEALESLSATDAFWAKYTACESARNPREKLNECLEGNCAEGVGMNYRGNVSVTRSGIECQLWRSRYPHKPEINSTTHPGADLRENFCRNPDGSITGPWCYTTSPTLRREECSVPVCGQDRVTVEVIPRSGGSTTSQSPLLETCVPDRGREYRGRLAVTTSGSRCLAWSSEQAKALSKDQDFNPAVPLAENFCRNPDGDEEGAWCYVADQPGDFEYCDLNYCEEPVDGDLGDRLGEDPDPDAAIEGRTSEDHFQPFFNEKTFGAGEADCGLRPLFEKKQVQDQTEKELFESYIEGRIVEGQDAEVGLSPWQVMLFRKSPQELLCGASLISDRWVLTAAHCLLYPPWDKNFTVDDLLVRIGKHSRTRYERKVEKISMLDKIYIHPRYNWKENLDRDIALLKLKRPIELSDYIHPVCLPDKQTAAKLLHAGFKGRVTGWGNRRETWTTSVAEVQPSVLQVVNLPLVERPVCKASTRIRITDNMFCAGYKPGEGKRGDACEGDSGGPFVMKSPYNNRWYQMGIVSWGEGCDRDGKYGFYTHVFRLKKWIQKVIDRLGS
Sequence of COP9 signalosome complex subunit 5 (Homo sapiens) (Q92905 whole entry, looked up, one chain of several): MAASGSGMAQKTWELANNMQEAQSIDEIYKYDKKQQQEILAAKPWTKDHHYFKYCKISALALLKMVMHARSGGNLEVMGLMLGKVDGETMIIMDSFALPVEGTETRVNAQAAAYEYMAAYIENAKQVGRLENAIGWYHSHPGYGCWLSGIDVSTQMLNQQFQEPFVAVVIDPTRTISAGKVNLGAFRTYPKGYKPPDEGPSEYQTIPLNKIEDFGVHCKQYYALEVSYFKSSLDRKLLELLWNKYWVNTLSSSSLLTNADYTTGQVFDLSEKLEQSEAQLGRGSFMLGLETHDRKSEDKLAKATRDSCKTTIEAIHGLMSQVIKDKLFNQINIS

`CN(C(=O)COC(=O)c1cnc(Cl)c(Cl)c1)C1CCCCC1`: the activity in test [1] is 68.5%; in test [2], 47.4%. In addition, the activity, % sensitization in [3] is 11.9%; in [4], 14.2%; in [5], -5.35%; in [6], 13.1%.

As to `Cc1cc(NC(=O)C2CCCC2)nc2c1c(=O)oc1ccccc12`, the activity amounted to 68.7% in [1] and 50.2% in test [2]. Moreover, the activity, % sensitization in [3] is 15%; in [4] it was -6.85%; in test [5] it was 0.143%; in [6], 17.1%.

On to `CCN(CC)c1ccc(/C=N/NC(=O)c2ccco2)cc1`, for which the activity in test [1] was found to be 56.5%; in test [2] it was 53.3%. Also, the activity, % sensitization in test [3] was determined as 25%; in [4], 39.3%; in test [5] it was 34%; in [6] it was 23.6%.

Consider `COc1cccc(N/C=C/C(=O)c2ccc(Cl)cc2)c1`, for which the activity in test [1] amounted to 58%; in [2] it was 50%. Moreover, the activity, % sensitization in test [3] worked out at 32%; in [4] it was 38.3%; in test [5], 28.1%; in test [6], 40.5%.

In the case of `Cc1ccc2oc(-c3cccc(N)c3)nc2c1`, the activity in [1] was 60.5%; in [2], 46.2%. Besides, the activity, % sensitization in [3] came to 45.8%; in test [4] it was 58.3%; in [5], 53%; in test [6], 34%.

Regarding `O=C(Nc1cnc2ccccn2c1=O)c1ccc(Cl)cc1Cl`, the activity in test [1] worked out at 56%; in [2] it was 52.5%. The activity, % sensitization in test [3] was 15.5%; in test [4] it was 2.31%; in test [5], -7.49%; in [6] it was -6.53%.

As to `O=C(Nc1ccc2[nH]ccc2c1)c1cccs1`, the activity in [1] stood at 64%; in [2], 52.9%. Further, the activity, % sensitization amounted to 48.2% in [3], 52.7% in test [4], 46.5% in test [5] and 43.5% in test [6].

Regarding `O=C(NC1=NCCS1)c1cc2ccccc2o1`, the activity is 56.6% in test [1] and 48.6% in test [2]. In addition, the activity, % sensitization in test [3] came out at 45.6%; in test [4], 47%; in test [5] it was 8.75%; in test [6], 39.6%.

Consider `CCOc1ccc(NC(=O)c2ccco2)cc1`, for which the activity in [1] turned out to be 55.9%; in [2], 49.6%. Moreover, the activity, % sensitization is 43% in [3], 43.3% in [4], 45.1% in [5] and 31.6% in [6].

With `Cc1cc(N/N=C/c2ccccc2)nc(NCc2ccccc2)n1`, the activity in test [1] was 53.9%; in test [2] it was 41.1%. Besides, the activity, % sensitization was 30.4% in [3], 39.6% in test [4], 5.63% in test [5] and 26.4% in [6].

`C/C(=N\NC(=O)c1n[nH]c2c1CCC2)c1ccco1`: the values for the activity in [1] and in [2] were 55.8% and 51.4%, respectively. Moreover, the activity, % sensitization in test [3] turned out to be 28.7%; in [4], 33.5%; in [5], 27.9%; in test [6], 24.1%.

As to `COc1ccc(-c2noc(-c3ccc4c(c3)OCO4)n2)cc1`, the activity in test [2] was found to be 49.9%.

On to `Cc1ccc2c(c1)C(=NC1CCCCC1)c1cc3ccccc3nc1-2`, for which the activity in test [1] turned out to be 62.8%; in test [2] it was 51.2%. Also, the activity, % sensitization in test [3] is -15%; in [4] it was -9.21%; in test [5] it was 10.4%; in test [6] it was -8.89%.

Consider `Cc1cccc2nc(=S)n(C(=O)c3ccco3)n12`, for which the activity in test [1] was determined as 54.6%; in test [2], 44.5%. In addition, the activity, % sensitization was -5.2% in [3], -6.02% in test [4], -1.17% in test [5] and -18.3% in [6].

As for `C#Cc1ccc(NC(=O)C2(C)CCN2C(=O)Cc2ccc(C(C)C)cc2)cc1` (centres undefined), the activity came to 79.1% in test [1] and 49.2% in [2]. The activity, % sensitization in test [3] was found to be 18.4%; in test [4], 11.5%; in [5], 1.52%; in [6], 54.8%.

Regarding `O=C(Nc1ccc(C(=O)O)cc1)/C(=C\C=C\c1ccccc1)NC(=O)c1ccccc1Cl`, the activity in [1] was 63.6%; in test [2] it was 53.1%. The activity, % sensitization stood at 43.1% in test [3], 38.4% in test [4], 36.3% in test [5] and 45.9% in test [6].

For the compound `CCOc1ccc(/C=C/C(=O)Nc2cccc(C(C)=O)c2)cc1`, the values for the activity in test [1] and in test [2] were 50.7% and 37.2%, respectively. Moreover, the activity, % sensitization was found to be 14.7% in test [3], 23.8% in test [4], 37.9% in test [5] and 17.4% in test [6].

For the compound `CC(C)C[C@H](NC(=O)c1nc[nH]c1C(=O)N[C@@H](CCCCNC(=O)OC(C)(C)C)C(=O)OC(C)(C)C)C(=O)OCc1ccccc1`, the activity in test [1] is 77.7%; in [2], 20.4%. The activity, % sensitization is -36.8% in [3], -15.7% in [4], -4.5% in [5] and -28.8% in test [6].

In the case of `C=Cc1ccc(Cn2c(C)c(C(=O)NCc3cccc(C(F)(F)F)c3)sc2=O)cc1`, the results for the activity in test [1] and in test [2] were 60.2% and 20.5%, respectively. Besides, the activity, % sensitization in test [3] was -5.7%; in [4], -12.9%; in test [5], 5.05%; in test [6], 6.45%.

Consider `COC(=O)[C@]12CCCCC=C1N(Cc1cccc3ccccc13)C(=O)[C@H](CC(=O)NCc1ccc(OC)c(OC)c1)C2`, for which the values for the activity in [1] and in test [2] were 66.4% and 53%, respectively. Besides, the activity, % sensitization in test [3] was 24.8%; in test [4] it was 43%; in [5], 16.7%; in test [6], 36.7%.

Consider `C=CCC1=C/C(=C\c2c(N)n3nc(CC(=O)N4CCOCC4)sc3nc2=O)C=C(OC)C1=O`, for which the inhibition in test [7] is 16.7% (inactive); in [8], -4.68% (inactive); with Prothrombin (Bos taurus) it was 72.6% (active).

For the compound `O=C(N/N=C/c1cccnc1)c1ccc2c(c1)OCO2`, the activity came out at 51.9% in test [1] and 42.5% in test [2]. The activity, % sensitization in test [3] worked out at 32.8%; in test [4], 32.4%; in test [5] it was 32.2%; in test [6], 46.2%.

For the compound `O=C(NC(=O)c1ccccc1)Nc1ccccc1`, the activity in [1] was determined as 54.2%; in test [2], 49.9%. Moreover, the activity, % sensitization in [3] is 28.7%; in [4], 6.32%; in [5], 7.63%; in [6] it was -8.56%.

Regarding `Cc1ccn2cc(C(=O)Nc3ccc4c(c3)OCCO4)nc2c1`, the activity in test [1] stood at 58.2%; in [2] it was 50.8%. The activity, % sensitization in [3] worked out at 38.4%; in test [4] it was 40.7%; in test [5] it was 47.9%; in test [6], 50.7%.

`CS(=O)(=O)c1ccc2c(c1)SC1=NC(=O)/C(=C/c3ccco3)C(=N)N12`: the inhibition in test [7] is 50% (inactive); in [8], 4.65% (inactive); with Prothrombin (Bos taurus), 41.6% (active).

On to `COc1ccc2[nH]c3c(C)c4cc[n+](C)cc4c(C)c3c2c1`, for which the inhibition in test [7] is -33.2% (inactive); in [8] it was -35.8% (active); with Prothrombin (Bos taurus) it was 12.2% (inactive).

On to `CCCCC1CCC(C(=O)N(CCC(C)C)c2c(N)n(CCCC)c(=O)[nH]c2=O)CC1` (centres undefined), for which the activity in [1] was determined as 90.3%; in [2] it was 39.2%. The activity, % sensitization in test [3] was -14.2%; in test [4], -10.1%; in test [5], -5.24%; in [6], -5.58%.

In the case of `CC(C)Cc1nc2oc3c(Cl)ncnc3c2c2c1CCCC2`, the values for the activity in test [1] and in test [2] were 55.5% and 49.8%, respectively. The activity, % sensitization was -5.07% in [3], -15% in test [4], -9.85% in test [5] and -8.86% in test [6].
